# High-throughput results: PubChem, National Center for Advancing Translational Sciences (NCATS)
# An excerpt weighted towards active compounds, which were near 0.7% of everything screened.
# Epigenetic derep: Quantitative High-Throughput Screen for Regulators of Epigenetic Control. murine LDR cells, GFP reporter derepression, 30 h. Potency, µM (titrated, usually from 53.9 µM), for inactives: at the highest dose GFP activation, actives largely listed as activators. 0.2% of 280,000 active; note: % of control where 0% means no effect; nearly all actives have a fitted effect of over 60% in size
#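 Murine LDR cells bearing a silenced CMV-driven GFP reporter were exposed to compound for 30 h at 37 C. After PBS washes, GFP-positive cells (20-120 um objects) counted by laser-scanning microplate cytometry.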
# Vif-A3G inh: qHTS for Inhibitors of Vif-A3G Interactions: qHTS | DNA dC->dU-editing enzyme APOBEC-3G (Homo sapiens), Q9HC16 | HeLa A3G-eYFP + Vif (tagged APOBEC3G with the HIV-1 protein that degrades it), YFP fluorescence, overnight | 0.076% of 410,000 active | Potency, µM (doses to about 46.1 µM), inactives show at the top dose activity, negative = active, usual class: inhibitors; note: % is set by controls: 0 for no effect and ±100 for the full control effect; nearly all actives have a fitted effect of over 60% in size
# Target sequence (Q9HC16 whole entry, looked up): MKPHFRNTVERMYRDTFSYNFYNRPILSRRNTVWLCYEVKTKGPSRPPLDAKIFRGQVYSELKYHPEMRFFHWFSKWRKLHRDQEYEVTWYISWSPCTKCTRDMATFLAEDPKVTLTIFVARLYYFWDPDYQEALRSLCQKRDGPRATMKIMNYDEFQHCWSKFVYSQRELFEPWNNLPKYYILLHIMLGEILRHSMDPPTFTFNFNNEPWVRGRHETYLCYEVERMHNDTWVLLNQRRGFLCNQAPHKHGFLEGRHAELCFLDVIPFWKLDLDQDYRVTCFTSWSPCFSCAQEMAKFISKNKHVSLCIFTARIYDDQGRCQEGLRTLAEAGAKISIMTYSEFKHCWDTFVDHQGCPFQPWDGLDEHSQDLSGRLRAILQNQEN
#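 Read-out is eYFP fluorescence (Ex 488/Em 500-530) from Vif-expressing HeLa A3G-eYFP cells; more signal means A3G escaped Vif-mediated degradation. Cells plated overnight, compound pinned in, incubated overnight at 37 deg C.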
# Vif-APOBEC3F blk: qHTS for Inhibitors of Vif-A3F Interactions: qHTS. 0.2% of 390,000 active. Potency, µM (highest dose often 46.1 µM), for inactives: at the highest dose activity, negative = active. HeLa A3F-eYFP + Vif (tagged APOBEC3F with the HIV-1 protein that degrades it), YFP fluorescence increase; note: % of control where 0% means no effect; nearly all actives have a fitted effect of over 65% in size
#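 HeLa cells stably expressing A3F-eYFP plus Vif, plated and incubated overnight at 37 deg C, then exposed to compounds overnight at 37 deg C. Blocked degradation read as raised yellow fluorescence (Ex 488/Em 500-530).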
# PINK1 expr mod: A Quantitative High throughput Screen to Identify Chemical Modulators of PINK1 Expression; Potency, µM (top dose mostly 76.6 µM), inactives show at the top dose activation (PINK1 increase), most hits filed as activators; 0.2% of 410,000 active; PINK1 immunofluorescence, high-content cytometry, 24 h; active = well fitted activation curve with a large enough effect; inconclusive = small, poorly fitted or top-dose-only effect; cell line not stated here; note: % of control where 0% means no effect; nearly all actives have a fitted effect of over 65% in size
#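 PINK1 protein level read as immunofluorescence by microplate cytometer in a fixed, stained stable cell line after 24 h exposure to five compound concentrations, with CCCP as control.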
# GLS inhibitor: qHTS for Inhibitors of Glutaminase (GLS). Glutaminase kidney isoform, mitochondrial (Homo sapiens), O94925. GLS enzymatic activity, qHTS titration. Potency, µM (series often up to 45.5 µM), inactives show at the highest dose activity change, negative = inhibition, most hits filed as inhibitors. 0.21% of 410,000 active. AID 624170, 2012; note: % is set by controls: 0 for no effect and ±100 for the full control effect
#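 Assay buffer: 45 mM KH2PO4 pH 8.2, 0.02% Tween-20. hKGA acts on L-glutamine (1 mM solution added); product glutamate is reported by an oxidase/peroxidase Amplex Red coupling, with fluorescence taken at baseline and 30 min.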
# The depositor's hits bear a star; ? = inconclusive; · = not tested or not shown; ! = a repeat was not active; [ ] = remark or other dose. Unless noted, calls come from the whole dose curve; as a rule, active = well fitted curve in the direction sought with a large enough effect; inconclusive = small, poorly fitted or top-dose-only effect, or another doubt; inactive = no such curve, though single readings can be large; an effect the other way counts as inactive or inconclusive. Potency is the fitted concentration of half-maximal effect.
SMILES,Epigenetic derep,Vif-A3G inh,Vif-APOBEC3F blk,PINK1 expr mod,GLS inhibitor
O=C(O)c1ccc2c(c1)C(=O)/C(=C/c1ccccc1)C2=O,1%,0%,?,-2%,7.1µM*
CC(C)CC(NC(=O)CNC(=O)C(Cc1ccc(O)cc1)NC(=O)C(CO)NC(=O)C(Cc1c[nH]c2ccccc12)NC(=O)C(Cc1cnc[nH]1)NC(=O)C1CCC(=O)N1)C(=O)NC(CCCN=C(N)N)C(=O)N1CCCC1C(=O)NCC(N)=O (stereo not drawn),·,·,·,·,35%
COC1=C/C(=C/c2c(N)n3c(nc2=O)sc2cc(S(C)(=O)=O)ccc23)C=CC1=O,-1%,?,?,1%,?
CSc1nnc(CCNC(=O)/C=C/c2cccc(F)c2)n1-c1ccc(F)cc1,·,·,·,0%,·
Cc1ccc(C(=O)/C=C\C(=O)c2ccc(C)cc2)cc1,0%,-13%,8%,2%,-9%
CCN(CC)c1ccc(C(=C2C=CC(=[N+](CC)CC)C=C2)c2ccccc2)cc1,·,?,1%,-1%,6.3µM*
CCc1ccc(N=Nc2ccc(O)c3[nH]cnc23)cc1,·,?,8.9µM*,6%,5%
COc1ccc(CN2CCCC(n3cc(C(=O)N4CCCCC4)nn3)C2)c(OC)c1C (stereo not drawn),·,·,·,-1%,·
c1ccc2c(c1)nc(N1CCOCC1)c1nnnn12,2%,0%,3.2µM*,1%,-4%
COc1ccccc1Nc1ccc2c(O)cc(S(=O)(=O)O)cc2c1,·,-3%,-22%,2%,2.2µM*
Nc1c(C(=O)O)sc2nc3c(cc12)CCCC3,-1%,3%,2%,2%,-7%
Cc1ccc(C)n1/N=C1/NC(=O)CS1,-1%,-9%,-5%,1%,10µM*
C/C(=N\Nc1ccc(C(=O)c2c(C)cc3ccccn23)cc1[N+](=O)[O-])c1ccc(O)cc1,-1%,4%,-5%,5%,3%
CCCCNc1c(-c2ccc(SC(C)CC)cc2)nc2cnccn12 (stereo not drawn),·,?,10µM*,-1%,20%
CN1C(=O)N(C)c2ccc(Br)c3cccc1c23,·,-2%,0%,0%,13%
Nc1ccc(/C=C/c2ccc(N)cc2S(=O)(=O)O)c(S(=O)(=O)O)c1,·,·,·,·,11µM*
Cc1ncc2c(c1CNC(=O)c1ccc3c(c1)OCO3)CCN(C(=O)c1noc3c1CCCC3)C2,·,·,·,0%,·
c1ccc(Sc2ccccn2)cc1,·,-1%,2%,0%,26%
c1ccc(N=NC2=NN(c3ccccc3)CS2)cc1,·,3%,4µM*,2%,-4%
CN1[C@@H]2CCC[C@@H]1CC(NC(=O)c1nn(C)c3ccccc13)C2 (stereo partly drawn),·,·,·,·,23%
O=C(NCC1(N2CCCCC2)CCCCC1)c1ccc(-n2cc(NC(=O)c3cccnc3)cn2)cc1,·,·,·,0%,·
O=C(c1ccc2c(c1)OCO2)N1CCOc2ccc(CN3CCC(Oc4cccnc4)CC3)cc2C1,·,·,·,-1%,·
CCN1CCc2c(sc(NC(=O)Nc3ccc(Cl)c(Cl)c3)c2C(N)=O)C1,?,?,?,14µM*,-5%
O=C1CSC(=S)N1c1cccnc1,-1%,1%,-6%,3%[38.3 µM],21%
FC(F)(F)c1ccccc1NC(=S)NN=C1CCCCCC1,-4%,?,6.3µM*,10%,8%
SMILES,Epigenetic derep,Vif-A3G inh,Vif-APOBEC3F blk,PINK1 expr mod,GLS inhibitor
Cc1noc(C)c1COc1cccc(C(=O)OCC(=O)N2CC(=O)Nc3ccccc32)c1,3%,2.8µM*,-2%,7%,-3%
CN(C)c1ccc(/C=C/c2nc3ccccc3s2)cc1,?,?,?,45µM*,17%
COc1cccc(C(=O)N(Cc2cc3ccc(C)cc3nc2N(C)C)C2CC2)c1OC,·,·,·,2%,·
Cc1c(C(=O)N2CC[C@@H]3CCCC[C@H]3C2)sc2ncnc(NCCc3ccccn3)c12,·,·,·,2%,·
COCC(=O)Nc1cc(C(=O)N2CCc3ccccc3C2)c2c(c1)nc(-c1ccncc1)n2C,·,·,·,0%,·
CCC(=O)NC1=C(Nc2ccc(N)cc2)C(=O)c2ccccc2C1=O,·,-5%,-6%,0%,7.1µM*
Cc1ccc(CN=Cc2[nH]c3ccc(Br)c(Cl)c3c2O)cc1,0%,?,?,11µM*,-12%
COc1ccc2ccccc2c1CN1CCOc2ccc(CN3CCN(CCO)CC3)cc2C1,·,·,·,0%,·
CC[C@H](C)[C@H](NC(=O)[C@H](CO)NC(=O)[C@H](CC(N)=O)NC(=O)[C@H](CC(C)C)NC(=O)[C@H](Cc1ccc(O)cc1)NC(=O)[C@H](CCCCN)NC(=O)[C@H](CCCCN)NC(=O)[C@@H](NC(=O)[C@H](C)NC(=O)[C@H](CCSC)NC(=O)[C@H](CCC(N)=O)NC(=O)[C@H](CCCCN)NC(=O)[C@H](CCCNC(=N)N)NC(=O)[C@H](CC(C)C)NC(=O)[C@H](CCCNC(=N)N)NC(=O)[C@@H](NC(=O)[C@H](Cc1ccc(O)cc1)NC(=O)[C@H](CC(N)=O)NC(=O)[C@H](CC(=O)O)NC(=O)[C@@H](NC(=O)[C@H](Cc1ccccc1)NC(=O)[C@@H](NC(=O)[C@H](C)NC(=O)[C@H](CC(=O)O)NC(=O)[C@H](CO)NC(=O)[C@@H](N)Cc1c[nH]cn1)C(C)C)[C@@H](C)O)[C@@H](C)O)C(C)C)C(=O)N[C@@H](CC(C)C)C(=O)N[C@@H](CC(N)=O)C(=O)O,·,·,·,·,13%
COc1ccc(C(=O)/C(C#N)=N/Nc2ccc([N+](=O)[O-])cc2)cc1,-2%,-15%,-12%,4.5µM*,10%
CCOC(=O)C1=C(O)/C(=C/c2cn(CC(=O)NCC3CCCO3)c3ccccc23)SC1=Nc1ccc(C)cc1 (stereo not drawn),·,?,?,14µM*,-1%
Oc1ccc(NCc2ccc(OCc3ccccc3)cc2)cc1,?,?,1%,1%,11µM*!
N=c1c(S(=O)(=O)c2ccc(Cl)cc2)cc2c(=O)n3ccccc3nc2n1CCN1CCOCC1,4%,-6%,-1%,3%,2%
CCN(CC)CCCNc1ccc2ncn3c4ccc(O)cc4c(=O)c1c23,·,?,22µM*,-4%,23%
CCCN1C(=O)S/C(=C\c2ccc(N3CCOCC3)cc2C)C1=O,0%,·,·,·,·
CCN1CCCC1CNC(=O)c1cnn(-c2ncc(C)c(-c3ccc(F)cc3)n2)c1C(C)C (stereo not drawn),·,·,·,-1%,·
COC(=O)c1ccccc1-c1cc(C)cc2c1OC(CNC(=O)C1CCCO1)C2 (stereo not drawn),·,·,·,0%,·
O=C(Nc1ccc2ccccc2c1)c1ccccc1Cl,·,-12%,-1%,2%,0%
CCC1CN(Cc2cn[nH]c2-c2ccccc2)Cc2cc(OC)ccc2O1 (stereo not drawn),·,·,·,1%,·
O=C(COC(=O)c1n[nH]c2ccccc12)Nc1ccc([N+](=O)[O-])cc1,0%,-4%,-4%,-3%,3%
CCc1ccc2nc(SCC(=O)Nc3ccccc3N3CCOCC3)c(C#N)cc2c1,?,?,10µM*,4%,0%
N#Cc1c(C(F)(F)F)cc(-c2cccs2)nc1SCC(=O)Nc1cccc(C(F)(F)F)c1,16µM*,?,10µM*,?,-4%
